PubChem BioAssay AID686978 (National Center for Advancing Translational Sciences (NCATS), 2013)
Out of some 420,000 compounds screened, about 64,000 (15%) were called active. Not shown: some 27% with an inconclusive outcome. Not all results are given here. Values without a mark were called inactive. Calls come from the whole dose curve; as a rule, active = well fitted inhibition curve with a large enough effect; inconclusive = small, poorly fitted or top-dose-only effect; inactive = flat fitted curve, though single readings scatter.

Assay: qHTS for Inhibitors of human tyrosyl-DNA phosphodiesterase 1 (TDP1): qHTS in cells in absence of CPT; note: nearly all actives have a fitted effect of over 55% in size
Conditions: DT40 Tdp1-/- hTDP1 cells, no CPT, ATP luminescence, 48 h; activity change, negative = growth inhibition: at 46.2 µM (top of the series)
Outline: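 Cells were dispensed at 400 per well, compounds added by pin tool, plates incubated ≥48 hr at 37 °C, then CellTiter-Glo added for 30 min at room temperature before luminescence reading. Line: DT40 Tdp1-/- complemented with hTDP1; camptothecin omitted.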
% is set by controls: 0 for no effect and ±100 for the full control effect; potency is the fitted concentration of half-maximal effect.

Row | Structure (SMILES) | activity change, negative = growth inhibition [%] | Potency
1 | CCC(C)NC(=O)CN(C1CCCCC1)S(C)(=O)=O (centres undefined) | -11.3 | 
2 | Cc1ccc(C)c(NC(=O)CN(C)C(=O)c2ccc3ncsc3c2)c1 | -5 | 
3 | Cc1ccc(N2C(=O)C(Cc3ccccc3)NC2=S)cc1 (centres undefined) | -9.36 | 
4 | COc1cccc(NC(=O)CN2C(=O)c3ccccc3Sc3ncccc32)c1 |  | 18.4 µM (active)
5 | CCCCc1nc2c(=O)[nH]c3ccccc3c2o1 | -13.7 | 
6 | CC(=O)Nc1ccc2nc(NC(=O)CS(=O)(=O)c3ccc(F)cc3)sc2c1 | -14.1 | 
7 | Cn1ncc([N+](=O)[O-])c1C(=O)Nc1cc(Cl)ccc1Cl | -5.68 | 
8 | OC(COc1ccc(Br)cc1)CN1CCCC1 (centres undefined) | -3.64 | 
9 | O=C(OCCN1C(=O)c2ccccc2C1=O)Oc1ccccc1 | 3.82 | 
10 | O=C(COC(=O)c1cccnc1Cl)NC12CC3CC(CC(C3)C1)C2 | -12.2 | 
11 | CCOc1ccc(N/C=C/C(=O)c2ccccc2)cc1 | -23.6 | 
12 | O=C(/C=N/O)Nc1ccccc1 | -4.33 | 
13 | Cc1cc(C(=O)OCC(=O)NCc2ccco2)c(C)n1-c1ccccc1 |  | 2.06 µM (active)
14 | N/C(Cc1ccc([N+](=O)[O-])cc1)=N\OC(=O)COc1ccc2ccccc2c1 | -4.59 | 
15 | CCOC(=O)c1[nH]c2c(c1-c1ccccc1)C(=O)CC(c1ccc(Cl)cc1)C2 (centres undefined) | -6.33 | 
16 | Cc1ccc(-c2cc(=O)c3ccc(Cl)cc3[nH]2)cc1 | -15.6 | 
17 | COc1ccc2[nH]cc(CCNc3ncnc4ccc(-c5ccccc5CN(C)C)cc34)c2c1 | -24 | 
18 | CC(NC(=O)Nc1ccccc1)C(c1cccs1)N1CCN(c2ccccc2)CC1 (centres undefined) |  | 23.1 µM (active)
19 | COC(=O)c1cc(OCC(=O)NC2CCCc3ccccc32)cc(C(=O)OC)c1 (centres undefined) | -6.64 | 
20 | CC(=O)OCCN(CCCn1c(-c2ccncc2)nc2ccccc21)c1nc(-c2ccc(C)cc2)cs1 | -19.6 | 
21 | O=c1oc(/C=C/c2ccccc2)nc2ccccc12 | -24.3 | 
22 | Cc1ccc(Nc2nc(CSc3nnnn3-c3ccccc3)cc(=O)[nH]2)cc1 |  | 18.4 µM (active)
23 | O=C(CCN1C(=O)c2ccccc2C1=O)Nc1cccc(F)c1 | 17.3 | 
24 | O=C(COC(=O)c1cccc(Cl)c1Cl)NC1CCCCCC1 | 1.05 | 
25 | CCN(CC)C(=O)CS(=O)CC(=O)Nc1cc(OCCOC)c(Cl)cc1Cl (centres undefined) | -3.24 | 

Row | Structure (SMILES) | activity change, negative = growth inhibition [%] | Potency
26 | COc1ccc(S(=O)(=O)N2CCOCC2)cc1NC(=O)COc1ccccc1 | -24.6 | 
27 | C[C@H](NC(=O)c1ccccc1)C(=O)OCC(=O)c1c[nH]c2ccccc12 | 9.44 | 
28 | Fc1cccc(Cl)c1CSc1ccc(-c2ccco2)nn1 | -19.1 | 
29 | CCOC(=O)N1CCN(C(=O)c2cn(C)c3ccc(S(=O)(=O)N(CC)CC)cc3c2=O)CC1 |  | inactive
30 | CN(C(=O)CSc1nnnn1-c1ccccc1)C1CCCCC1 | 0.578 | 
31 | CS(=O)(=O)N(CC(=O)NCc1ccco1)c1ccc2c(c1)OCO2 | -0.836 | 
32 | Cc1nc2ccccc2c(C(=O)O)c1-c1ccccn1 | 14.2 | 
33 | O=C1[C@H]2[C@@H](c3ccc(C(F)(F)F)cc3)N[C@]3(CCCN(Cc4ccc(Br)cc4)C3=O)[C@H]2C(=O)N1Cc1ccccc1 |  | 23.1 µM (active)
34 | Cc1ccc(-c2csc(NC(=O)C3=COCCO3)n2)cc1C |  | 4.11 µM (active)
35 | CCc1cc(=O)oc2cc(C)cc(OCC(=O)N3CCC[C@@H]3C(=O)O)c12 | -3.49 | 
36 | FC(F)(F)c1nnc2sc(-c3ccco3)nn12 | 15.9 | 
37 | O=C(CSc1ncnc2c1oc1ccccc12)NC1CCCC1 | -11.6 | 
38 | CN(Cc1ccco1)c1ncncc1-c1ccoc1 | -6.14 | 
39 | CC1CC(C)(C)NC(=S)N1CCC(=O)N1CCN(Cc2ccccc2)CC1 (centres undefined) | -5.4 | 
40 | CCC(=O)N1CCCC1(C)C(=O)Nc1ccc2c(c1)CCN2C(C)=O (centres undefined) | -2.32 | 
41 | Cc1cccc(OCC(=O)NCCNC(=O)c2cccnc2)c1 | 8.85 | 
42 | C=CCc1cccc2cc(C(=O)NC3CCCC3)c(=O)oc12 | -8.04 | 
43 | O=C(CCN1C(=O)[C@@H]2Cc3ccccc3CN2C1=O)NCc1ccccc1 | 9.34 | 
44 | Cc1noc(NS(=O)(=O)c2ccc(N/C=C/C(=O)c3ccccc3)cc2)c1C | -7.47 | 
45 | c1ccc(-c2ccc(OCCN3CCOCC3)cc2)cc1 | -14.7 | 
46 | CC(C)CC(CO)N1CCN(C(=O)c2ccc(Cl)cc2Cl)CCC1=O (centres undefined) | -11.6 | 
47 | N/C(=N\OC(=O)CC1CCCCC1)c1ccccc1 | -3.88 | 
48 | O=C(Nc1ccc(F)cc1)c1cccnc1N1CCOCC1 | 2.7 | 
49 | O=c1ccc2cc(S(=O)(=O)Nc3ccccc3F)ccc2o1 | -31.6 | 
50 | Cc1ccccc1C1=NC(C(F)(F)F)(C(F)(F)F)c2c(n(-c3ccc(F)cc3)c(=O)[nH]c2=O)N1 |  | 23.1 µM (active)

Row | Structure (SMILES) | activity change, negative = growth inhibition [%] | Potency
51 | CC(C)c1c(C(=O)N/N=C/c2ccccc2C(=O)O)nnn1-c1nonc1N | -0.811 | 
52 | COc1ccc(Cn2ccnc2SCC(=O)Nc2ccc3c(c2)OCO3)cc1 | -18.2 | 
53 | Cc1cc(C)nc(S/C=C/C(=O)c2ccccc2)n1 |  | 2.59 µM (active)
54 | Cc1ccc(C(=O)NCC2CCCO2)o1 (centres undefined) | 13 | 
55 | CCOC(=O)N1CCC(c2cc(=O)n(-c3ccccc3)[nH]2)CC1 | -26.9 | 
56 | CC(C)(CCl)C(=O)Nc1ccc(Sc2ccc(F)cc2)cc1 |  | 7.31 µM (active)
57 | CC(C)c1cc(CN2CCOCC2)cc(C(C)C)c1O | 13.6 | 
58 | C=CCN(CC=C)S(=O)(=O)c1ccc(C(=O)Nc2sc3c(c2C(N)=O)CCCCC3)cc1 |  | 13 µM (active)
59 | CCC(=O)c1ccc(OCC(=O)OCC(=O)N2CCc3ccccc3C2)cc1 | -16.3 | 
60 | CC(C)c1cc(C(=O)O)n[nH]1 | -6.63 | 
61 | COc1cccc(N(CC(=O)NC2CCCC2)C(=O)CCCC(=O)Nc2ccccn2)c1 | -2.2 | 
62 | COc1cc(OC)c(/C=C/c2ccnc3ccccc23)c(OC)c1 |  | 8.91 µM (active)
63 | OCC[C@H]1C[C@H](O)[C@@H](O)[C@]2(CCCCO2)O1 | -6.13 | 
64 | CCCn1nc(NS(=O)(=O)c2ccc(F)cc2)c2cc3ccccc3nc21 | 16.6 | 
65 | O=C(NCC(O)c1ccc([N+](=O)[O-])cc1)C1CCCCC1 (centres undefined) | 13.8 | 
66 | C=CCNC(=S)NNC(=O)COc1c(Cl)cc(Cl)cc1Cl | -26.5 | 
67 | COc1ccc(NC(=O)/C(C#N)=C\c2cc(OC)c(OCc3ccc(C(=O)O)cc3)cc2Br)cc1 | -25.7 | 
68 | CCc1nc(Nc2ccc3nccnc3c2)c2oc3ccccc3c2n1 |  | 2.31 µM (active)
69 | COc1ccccc1OCCn1c(SCC(N)=O)nc2ccccc21 | -6.59 | 
70 | CCc1ccc(OC(C)C(=O)Nc2ccc(S(=O)(=O)Nc3cc(C)on3)cc2)cc1 (centres undefined) | -3.93 | 
71 | Cn1c(SCC(=O)N2CCOCC2)nnc1-c1ccc2ncccc2c1 | -28.6 | 
72 | Cc1c(-c2ccccc2)cn2c1-c1ccc(C)n1CC2 |  | 16.4 µM (active)
73 | COc1cccc(NC(=O)c2csnn2)c1 | -9.53 | 
74 | Cc1ccc(SC(CC(=O)c2ccc(C(C)(C)C)cc2)C(=O)O)cc1 (centres undefined) |  | 2.91 µM (active)
